Laboratory results from PubChem BioAssay (EPA / NIEHS).
The source made the active and inactive calls. Rule for the calls: active = hit-call score of the fitted dose curve at least 0.9, where 1 is the maximum; inactive = score below 0.9.

Read-out: catalase (CAT), CAT (gene 847)
Test: LTEA_HepaRG_CAT: Life Technologies and Expression Analysis (LTEA) Assay for catalase (CAT) using HepaRG (AID 2283452);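 for AC50: TaqMan qRT-PCR signal normalized to ACTB GAPDH and POLR2A housekeeping genes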
Conditions: mRNA level, 48 h; actives raise or lower the signal
Description: LTEA_HepaRG is a cell based, multiplexed-readout assay that uses HepaRG, a human liver cell line, with measurements taken at 48 hours after chemical dosing on a 96-well plate.LTEA_HepaRG_CAT is one of 102 assay component(s) measured in the LTEA HepaRG cell culture assay. It is a marker of Oxidative Stress.Data from the assay component LTEA_HepaRG_CAT was analyzed into 1 endpoint. This assay endpoint, LTEA_HepaRG_CAT, was analyzed with bidirectional fitting relative to DMSO as the negative control and baseline of activity. Using a type of inducible reporter, measures of mRNA induction for gain or loss-of-signal activity can be used to understand regulation of transcription factor activity. To generalize the intended target to other relatable targets, this assay endpoint is annotated to the catalase intended target family, where the subfamily is oxidative stress.
A total of 1060 chemcials from the ToxCast library were tested in eight-point concentration-response experiments. Cell culture and cytotoxicity assays were conducted at Thermo Fisher Scientific's Custom Services facility (Madison, WI). A single lot of human HepaRG cells (Thermo Fisher Scientific, Frederick, MD) was used for the cell culture experiments. 96-well format collagen type I coated plates of human HepaRG cells were prepared using established methods. Briefly, cryopreserved HepaRG cells were thawed, plated at a density of approximately 100,000 cells/well in HepaRG Thaw, Plate, and General Purpose media (HPRG770, Thermo Fisher Scientific), and incubated for 48 hours. 0.5% DMSO was selected as vehicle control to balance the requisite need of DMSO in HepaRG cultures to maintain differentiation (for example, baseline metabolism, proportions of hepatocytes vs. cholangiocytes), while enabling further hepatic receptor pathway activation (for example, PXR and CAR) in response to chemical exposure. 48 hours after plating, the culture medium was replaced with HepaRG Serum-Free Incudtion Media. Cells were exposed to each test chemical in duplicate and maintained in CO2 incubators for another 48 hours. Chemical plates were thawed to room temperature and 200x concentrations of treatment groups were prepared. 8-point conentration-reponse curves were made with the highest exposure at 100 uM, followed by half-log dilutions, all in 0.5% DMSO. Each test plate contained variouse controls, induction positive controls (1mM phenobarbital), cytotoxicity positive controls ([…] aflatoxin B1), vehicle controls (0.5% DMSO), and total lysis controls (0.5% DMSO). Cell morphology images were taken using an Essen IncuCyte FLR automated microscope, with six 96-well plates imaged in about 24 minutes. Images were captured and exported and JPEG files. Spent culture media was transfered to black-well plates for the LDH assay, and remaining media was sorted at -80 C for later use. Cells were treated with RLT buffer and frozen until shipped for gene expression analysis. Total RNA was isolated from the cell suspension in 75 uL of Buffer RLT (Qiagen, Germantown, MD 20874) by Quintiles/Expression Analysis (Durham, NC) using a custom isolation procedure. Total RNA from each plate well was transferred to a preamplification plate. Fluidigm's 96.96 Dynamic ArrayTM (Fluidigm, Amsterdam, the Netherlands) technology was used for gene expression analyses by quantitative reverse transcription polymerase chain reaction (qRT-PCR, performed by Quintiles/Expression Analysis, Durham, NC)89. Standard TaqManTM Assays (Applied Biosystems/ThermoFisher Scientific, Foster City, CA) were used to assess the expression of 93 genes selected based on their selectivity and sensitivity to important hepatic receptors known to be modulated by environmental chemicals; importance in human hepatocyte functionality; and hepatotoxicity. […]

`Oc1c(Cl)cc(Cl)cc1Cl` was tested. Which outcome did it give?
The outcome was “inactive”.

For `Clc1cccc(Cl)c1Cl`, which outcome is on record?
Its outcome is “inactive”.

For `CCCCCCCCCCCCc1cccc(S(=O)(=O)O)c1`, which outcome is on record?
Its outcome is “inactive”.

How did the outcome turn out when `O=C(N[C@H]1CN2CCC1CC2)c1ccc2c(c1)OCCO2` was run?
The outcome was “inactive”.

With `O=C(O)C1(c2ccc3c(c2)OC[C@H](Cc2ccc(-c4ccccc4)cc2)[C@H]3O)CCCC1` as the molecule, how does the AC50 read?
The AC50 was 82 µM (active).

How did the outcome turn out when `OCCN(CCO)CCO` was run?
The outcome was “inactive”.

For `Clc1cccc(Cl)c1`, which outcome is on record?
The outcome was “inactive”.

For `CC(C)(C)c1ccccc1O`, which outcome is on record?
Its outcome is “inactive”.

`N#Cc1cccnc1` was tested. Which outcome did it give?
The outcome was “inactive”.

How did the outcome turn out when `Cc1cc(C)cc(C)c1` was run?
Its outcome is “inactive”.

Which outcome does the source give for `COc1ccccc1N` here?
Its outcome is “inactive”.

How did the outcome turn out when `CN(C)C(=S)S` was run?
Its outcome is “inactive”.

`Oc1cc(Cl)c(Cl)cc1Cl` was tested. Which outcome did it give?
The outcome was “inactive”.

For `CC(C)O.CC(C)O.OCCN(CCO)CCO.OCCN(CCO)CCO.[Ti]`, which outcome is on record?
Its outcome is “inactive”.
